Bioassay records: PubChem, National Center for Advancing Translational Sciences (NCATS)
HepG2 tox = HepG2 cytotoxicity, counter-screen for TGF-b inhibitors. AID 588856. Potency, µM (top dose mostly 46.1 µM), inactives show top-dose activity change, negative = cytotoxicity, hits mostly cytotoxic. 0.76% of 410,000 active. HepG2 CAGA-GFP viability, ATP luminescence, 18 h; note: potency is the fitted concentration of half-maximal effect
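CellTiter-Glo luminescence gave cytotoxicity after 18 hours at 37 degrees C. The cells were HepG2 CAGA-GFP in 1% FBS DMEM, stimulated with 500 pg/mL TGF-beta after compound addition. %Activity was normalised to no-cell wells (complete cell-killing) and DMSO (no toxicity), and curves were fitted and classified.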
TDP1 cell noCPT = qHTS for Inhibitors of human tyrosyl-DNA phosphodiesterase 1 (TDP1): qHTS in cells in absence of CPT; Potency, µM (titrated, usually from 46.2 µM), for inactives: top-dose activity change, negative = growth inhibition, usual class: inhibitors; 15% of 420,000 active; DT40 Tdp1-/- hTDP1 cells, no CPT, ATP luminescence, 48 h; note: potency is the fitted concentration of half-maximal effect; % is set by controls: 0 for no effect and ±100 for the full control effect; nearly all actives have a fitted effect of over 55% in size
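DT40 Tdp1-/-;hTDP1 cells, no CPT (DMSO vehicle only), 400 cells/well; compounds pin-transferred; ≥48 hr, 37 °C; CellTiter-Glo 30 min RT dark, luminescence read.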
TGFb SMAD3 inh = inhibitors of TGF-b signaling. HepG2 CAGA-GFP TGF-b/SMAD3 reporter, GFP fluorescence, 18 h; TGF-beta stimulated, 500 pg/mL final. Potency, µM (highest dose often 46.1 µM), inactives show at the highest dose activity, negative = inhibition, usual class: inhibitors. 1.2% of 410,000 active; note: potency is the fitted concentration of half-maximal effect; % is set by controls: 0 for no effect and ±100 for the full control effect; nearly all actives have a fitted effect of over 65% in size
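Inhibition was scored as loss of TGF-beta-induced (500 pg/mL final, 18 hours, 37 degrees C) GFP in HEPG2 cells carrying a CAGA-GFP reporter, in DMEM with 1% FBS. Well GFP was summed per cell; Activity was normalised to unstimulated and stimulated DMSO wells, then concentration-response fitting.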
TDP1 inh = blocks human tyrosyl-DNA phosphodiesterase 1 | Q9NUW8 | recombinant TDP1, AlphaScreen DNA substrate cleavage | Potency, µM (highest dose often 130 µM), without a hit: top-dose activity change, negative = inhibition, actives largely listed as inhibitors | 0.28% of 350,000 active | AID 485290; note: potency is the fitted concentration of half-maximal effect; % is set by controls: 0 for no effect and ±100 for the full control effect; nearly all actives have a fitted effect of over 40% in size
Target sequence (Q9NUW8 whole entry, looked up): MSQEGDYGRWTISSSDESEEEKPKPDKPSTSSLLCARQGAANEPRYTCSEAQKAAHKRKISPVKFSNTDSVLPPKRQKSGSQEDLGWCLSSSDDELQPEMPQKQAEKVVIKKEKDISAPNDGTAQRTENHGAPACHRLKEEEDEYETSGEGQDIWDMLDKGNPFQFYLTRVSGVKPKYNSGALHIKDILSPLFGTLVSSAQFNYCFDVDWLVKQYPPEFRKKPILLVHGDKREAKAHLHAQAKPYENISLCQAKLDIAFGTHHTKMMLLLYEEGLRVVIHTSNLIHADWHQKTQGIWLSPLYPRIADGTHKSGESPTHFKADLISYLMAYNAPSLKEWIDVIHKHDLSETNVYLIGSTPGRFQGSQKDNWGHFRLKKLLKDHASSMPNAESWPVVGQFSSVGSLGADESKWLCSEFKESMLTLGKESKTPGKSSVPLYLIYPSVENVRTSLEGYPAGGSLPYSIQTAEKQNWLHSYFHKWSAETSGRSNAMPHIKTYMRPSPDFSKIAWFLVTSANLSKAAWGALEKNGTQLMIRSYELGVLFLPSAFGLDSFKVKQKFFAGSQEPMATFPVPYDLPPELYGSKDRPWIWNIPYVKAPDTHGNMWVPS
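Here, a 5' biotin and 3' phosphotyrosine-FITC DNA oligonucleotide reports Tdp1 activity: intact substrate bridges AlphaScreen beads, while cleavage leaves a 3' phosphate and drops signal. All incubations at room temperature.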
IL1B secr inh = blocks inflammasome-driven IL-1 beta release; THP-1 LPS/ATP IL-1B secretion, AlphaLISA, 16 h; stronger effect = lower value; activity change, % at 57.5 µM; 4.7% of 360,000 active; in the data active = activity change below about -50%; inconclusive = mostly about -30% to -49%; note: % is set by controls: 0 for no effect and ±100 for the full control effect
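Secreted IL-1B measured by AlphaLISA bead assay after 16 h compound exposure of THP-1 cells; compounds (final up to 57.5 uM) added 1 h before LPS (250 ng/mL) and ATP (1.25 mM) stimulation; lower signal means less secretion.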
DT40 TDP1 CPT = growth inhibition of DT40 Tdp1-/-;hTDP1 cells with camptothecin (screen for TDP1 inhibitors); chicken DT40 Tdp1-/-;hTDP1 cells + 20 nM CPT, ATP luminescence, 48 h; Potency, µM (titrated, usually from 46.2 µM), inactives show at the highest dose activity change, negative = growth inhibition, actives largely listed as inhibitors; 12% of 420,000 active; AID 686979; note: potency is the fitted concentration of half-maximal effect; % is set by controls: 0 for no effect and ±100 for the full control effect; nearly all actives have a fitted effect of over 55% in size
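Chicken DT40 Tdp1-/- cells complemented with human TDP1, 400 cells/well, exposed to compounds plus 20 nM camptothecin for at least 48 h at 37 C; viability read as ATP content by CellTiter-Glo luminescence.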
Active calls of the source: *; ? = inconclusive; · = no result given; [ ] = another dose, or the depositor's remark. Rows were chosen to be rich in hits. Some 19% of all compounds tested hit in one or more screens of this group. Unless noted, calls come from the whole dose curve; as a rule, active = well fitted curve in the direction sought with a large enough effect; inconclusive = small, poorly fitted or top-dose-only effect, or another doubt; inactive = no such curve, though single readings can be large; an effect the other way counts as inactive or inconclusive.

SMILES	HepG2 tox	TDP1 cell noCPT	TGFb SMAD3 inh	TDP1 inh	IL1B secr inh	DT40 TDP1 CPT
NC(=O)c1ccc(Nc2nc(C(N)c3ccccc3Cl)cs2)cc1 (stereo not given)	-1%	?	9%	·	-17	?
CN(C(=O)COC(=O)c1cc(NS(=O)(=O)c2cc([N+](=O)[O-])ccc2Cl)ccc1O)C1CCCCC1	2%	-6%	?	6%	-81*	-25%
COc1ccc(CCNCC(O)COc2c(C)cccc2C)cc1OC (stereo not given)	-22%	?	0%	·	-67*	-28%
COCCNC(=O)Cn1ccc2cc(S(=O)(=O)N3CCCCC3)ccc21	0%	15%	3%	1%	18	-10%
CCc1nc(SC)ncc1C(=O)N1CCN(c2cc(C)ccc2C)CC1	1%	15µM*	?	4%	·	-25%
CCn1c(CSc2nc3ccccc3s2)nnc1SCC(=O)c1ccc(Cl)cc1	-9%	21µM*	-1%	7%	-21	16µM*
COc1ccc(OC(=O)CCc2c[nH]c3ccccc23)cc1	-1%	?	0%	6%	56	-15%
CCOC(=O)Cn1c(=O)n(CC2CCCO2)c2nc(-c3ccccc3OC)nc(C(N)=O)c21 (stereo not given)	-22%	-16%	1%	-1%	·	-21%
CC1(C(=O)Nc2cccc3c2CCCC3)CCN1C(=O)CCC1CCCC1 (stereo not given)	-39%	?	?	·	15	21µM*
CCOc1ccccc1C1c2[nH]c3ccccc3c2C[C@H]2C(=O)N(C3CCN(Cc4ccccc4)CC3)CC(=O)N12 (stereo not given in full)	-22%	16µM*	?	·	?	5.8µM*
CCOC(=O)c1sc(NC(=O)c2ccc(C)o2)nc1C	5µM*	?	?	6%	25	?
O=C1c2ccccc2C(=O)N1c1cncc2ccccc12	·	·	·	3%	·	·
COc1cccc(NC(=O)CN(C)C(=O)c2cn(-c3ccccc3)nc2-c2cccnc2)c1	-23%	?	-5%	2%	0	?
CCOc1cccc(C(=O)Nc2nc3c(s2)CC(C(C)(C)C)CC3)c1 (stereo not given)	-12%	21µM*	-1%	3%	·	21µM*
Cc1ccc(-c2nc3ncccc3o2)cc1NC(=O)c1ccccc1Br	-7%	?	-2%	4%[12.3 µM]	·	?
CC1=CC(C)(C)N2C(=O)C3(N=C(N)NC(Nc4ccccc4)=N3)c3cc(C)cc1c32 (stereo not given)	-49%	18µM*	38%	3%	-78*	?
Cc1ccc(NS(=O)(=O)c2cccc(Cl)c2)cc1C	·	·	·	-4%	·	·
CC(Oc1ccc(Cl)cc1Cl)c1ccnc2nc(N3CCOCC3)nn12 (stereo not given)	-6%	18µM*	-13%	5%	-52*	?
CCOC(=O)c1sc(NC(=O)CC(C)c2ccccc2)nc1C (stereo not given)	2%	3.7µM*	-5%	6%	14	13µM*
COc1ccc(CCNC(=O)Cc2c(C)c3cc4c(C(C)(C)C)coc4c(C)c3oc2=O)cc1OC	-10%	8.2µM*	-23%	2%	·	6.5µM*
CCc1nc2ccc(C(=O)NCC3CCCCC3)cn2c1N(C)Cc1ccc(OC)cc1	-27%	?	?	·	?	?
Cc1c(CC(=O)NCCc2ccccc2)c(=O)oc2c(C)c3occ(C(C)(C)C)c3cc12	-29%	18µM*	?	-2%	·	16µM*
CC(C)(C)NC(=O)Cn1c(SCC(N)=O)nc2ccccc21	-7%	?	3%	2%	-1	26µM*
Cc1ccccc1C1C=C(c2ccc(Cl)cc2)Nc2nnnn21 (stereo not given)	3%	?	7%	3%	·	-28%
Cc1ccc(C(=O)N2CCCCC2CCN2CCCCC2)cc1 (stereo not given)	0%	-3%	0%	7%	·	5%
SMILES	HepG2 tox	TDP1 cell noCPT	TGFb SMAD3 inh	TDP1 inh	IL1B secr inh	DT40 TDP1 CPT
CN1/C(=C\C(=O)C[n+]2ccc(C(=O)c3ccccc3)cc2)C(C)(C)c2ccccc21	-11%	1.2µM*	-17%	-10%	-19	0.82µM*
CC(C)C[C@H]1CN([C@@H](Cc2ccccc2)CN2CCC[C@@H]2CN2C(=O)C(=O)NC[C@@H]2Cc2ccc(O)cc2)C(=O)C(=O)N1CC1CCCCCC1	-9%	?	?	·	-17	?
COc1cccc2sc(N(CCN(C)C)C(=O)/C=C/c3cccs3)nc12	-112%	21µM*	?	5%	-6	?
O=S(=O)(Cc1ccccc1Cl)NCc1ccccc1	6%	-6%	-15%	1%	13	4%
CCOc1ccc(-c2nnc(NC(=O)Cc3cc(OC)c(OC)c(OC)c3)o2)cc1	-7%	8%	-5%	·	0	1%
S=c1[nH]nc(-c2ccc(Cl)cc2Cl)n1-c1ccc2c(c1)OCCO2	11%	-2%	1%	4%	21	-12%
CCCCC/C(C=O)=C/c1ccccc1	·	·	·	-6%	·	·
COc1ccc2nc(C)cc(Nc3ccc(N4CCN(C)CC4)cc3)c2c1	0%	3.3µM*	-1%	·	-106*	4.6µM*
CCS(=O)(=O)c1ccc(O)c(NC(=O)c2cc(-c3ccccn3)nc3ccccc23)c1	1%	?	7%	-2%	20	?
CC(C(=O)O)c1ccc(C(=O)c2ccccc2)s1 (stereo not given)	-32%	?	-23%	·	-7	-22%
CCC(=O)N1CCN(c2ccc(Cl)cc2NC(=O)c2ccc(N3CCCC3)c([N+](=O)[O-])c2)CC1	-16%	?	-13%	4%	-51*	?
CCOC(=O)C1(Cc2cccc(F)c2)CCN(Cc2cnc(C)s2)CC1	2%	23µM*	5%	3%	9	26µM*
O=c1[nH]c(=O)n(Cc2ccco2)c2c1C(C(F)(F)F)(C(F)(F)F)N=C(CCc1ccccc1)N2	-25%	?	-26%	3%	?	18µM*
Cn1c(/C(C#N)=C/C2CC=CCC2)nc2ccccc21 (stereo not given)	-38%	?	1%	0%	-96*	?
Cc1oc2ccc(O)c(CN3CCCC3)c2c1C(=O)Nc1cccc(Cl)c1C	-13%	21µM*	-1%	6%	·	16µM*
N#CC(C#N)=Cc1ccc(OCC(=O)N2CCOCC2)cc1	-10%	?	-11%	0%	-53*	21µM*
O=C(N/C(=C\c1ccc(Br)cc1)C(=O)N1CCOCC1)c1ccco1	3%	-21%	2%	3%[0.0935 µM]	24	3%
